Measurements from PubChem BioAssay AID504847 (National Center for Advancing Translational Sciences (NCATS), 2011).
Values joined by “and” are separate entries in the source; they are usually repeats but may differ in a detail not shown here. Identical values can stand only once. Screen size: about 400,000 compounds; about 3,700 (0.93%) were called active. Roughly 3% stayed inconclusive and do not appear here. This is one part of a sample in which actives are shown more often than they occur. The call rests on the fitted dose curve; in most records, active means well fitted inhibition curve with a large enough effect; inconclusive means small, poorly fitted or top-dose-only effect, or another doubt; inactive means no such curve, though single readings can be large or run the other way.

Target: Vitamin D3 receptor (Homo sapiens) (UniProt P11473)
Sequence (P11473 whole entry, looked up): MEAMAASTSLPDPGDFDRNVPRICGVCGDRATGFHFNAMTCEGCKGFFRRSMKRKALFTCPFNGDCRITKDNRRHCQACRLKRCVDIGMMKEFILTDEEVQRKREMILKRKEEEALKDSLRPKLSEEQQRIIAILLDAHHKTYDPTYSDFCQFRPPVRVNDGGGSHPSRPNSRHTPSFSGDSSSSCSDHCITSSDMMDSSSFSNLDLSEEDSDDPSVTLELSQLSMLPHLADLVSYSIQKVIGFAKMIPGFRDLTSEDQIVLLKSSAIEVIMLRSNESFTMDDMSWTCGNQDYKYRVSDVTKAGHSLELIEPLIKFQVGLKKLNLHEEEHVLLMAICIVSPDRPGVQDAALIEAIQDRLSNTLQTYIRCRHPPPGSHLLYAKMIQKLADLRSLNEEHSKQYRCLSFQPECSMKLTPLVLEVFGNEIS
Experiment: Inhibitors of the vitamin D receptor (VDR): qHTS
Details: VDR-SRC2-3 peptide fluorescence polarization, 2 h; max response, negative = inhibition: hits give low values
Outline: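 Measured by FP: displacement of SRC2-3 coactivator peptide from VDR by library compounds, following a two-hour ambient incubation.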
On the % scale 0 is the no-effect control and ±100 the full control effect; potency means the concentration at half of the fitted maximal effect.

| Compound | max response, negative = inhibition | Potency |
| --- | --- | --- |
| CCc1ccccc1OCCSc1nc(-c2cccs2)nc2cc(=O)[nH]n12 | -2.15% (inactive) | – |
| CCOc1ccc2nc(N3CCC(C(=O)Nc4cc(C)ccc4C)CC3)sc2c1 | -0.819% (inactive) | – |
| Cc1ccc(Cn2c(=O)n(CCCC(=O)NCc3ccccc3Cl)c(=O)c3ccccc32)cc1 | – | 89.1 µM (active) |
| O=C(CSc1nnnn1C1CCCC1)N1CCCCC1 | 12.7% (inactive) | – |
| CCS(=O)(=O)c1cc([N+](=O)[O-])c(Sc2ccccc2N)s1 | – | 28.2 µM (active) |
| O=c1cnc2cnc(Nc3ccccc3)nc2n1Cc1ccc(F)cc1 | -4.57% (inactive) | – |
| O=C(OCc1cc(Cl)ccc1OC(F)F)c1cccnc1 | 3.25% (inactive) | – |
| CCCN1CCN(CCCNC(=O)c2cnn(-c3ccc(C)cc3)c2-n2cccc2)CC1 | 13.2% (inactive) | – |
| COc1ccc(NC(=O)CSc2nc3ccccc3n2CC(=O)N2CCCCC2C)cc1 (stereo unspecified) | -0.157% (inactive) | – |
| O=C(Nc1ccc(Oc2ccccc2)cc1)C1CCN(S(=O)(=O)c2ccc(Cl)cc2)CC1 | -4.34% (inactive) | – |
| Cc1ccc(NC(=O)CN2CCC(C(N)=O)CC2)cc1[N+](=O)[O-] | -4.1% (inactive) | – |
| COc1ccc(CCNC(=O)CCCCn2c(=O)c3ccccc3n(Cc3ccccc3)c2=O)cc1OC | -5.56% (inactive) | – |
| O=[N+]([O-])/C=C/c1ccc2c(ccn2Cc2ccccc2)c1 | – | 6.31 µM (active) |
| CN(C)C(=S)N=c1ssc(=S)n1Cc1ccco1 | – | 44.7 µM (active) |
| Cc1ccc(O)c(NC(=O)c2cc(-c3ccc(F)cc3)no2)c1 | 12% (inactive) | – |
| CCOc1ccc(C(=O)CCN2CCOCC2)cc1 | – | 50.1 µM (active) |
| CN(Cc1ccccc1)C(=O)c1cc2c(=O)n(C)c3ccccc3c2s1 | -5.87% (inactive) | – |
| COCCNC(=O)CSc1c(C)cnc2c1c(=O)n(C)c(=O)n2C | 8.06% (inactive) | – |
| H-EHIPA-OH | 2.51% (inactive) | – |
| CCCOC(=O)c1ccc(N2C(=O)c3ccccc3C2=O)cc1 | -19.4% (inactive) | – |
| O=C(Cn1ncc(N2CCCC2)c(Br)c1=O)c1ccc(Cl)cc1 | -1.29% (inactive) | – |
| COc1ccccc1CNc1ncnc2ccc(-c3ccc4c(c3)OCO4)cc12 | -6.36% (inactive) | – |
| CCOc1cccc2cc(-c3cn4c(n3)sc3cc(C)ccc34)c(=O)oc12 | 10.9% (inactive) | – |

| Compound | max response, negative = inhibition | Potency |
| --- | --- | --- |
| COc1ccc(CCNC(=O)CCCCn2c(=O)c3ccccc3n(Cc3ccccc3C)c2=O)cc1OC | 7.91% (inactive) | – |
| COc1ccc(N(C(=O)c2cccnc2)S(=O)(=O)c2ccc(OC)c(OC)c2)cc1 | 2.95% (inactive) | – |
| Cc1ccc(C)c(NC(=S)NNC(=S)Nc2ccc(C(C)C)cc2)c1 | – | 35.5 µM (active) |
| COc1ccccc1-c1nnc(SCC(N)=O)o1 | 10.5% (inactive) | – |
| CCc1ccccc1NC(=O)c1sc2nc3c(cc2c1N)CN(Cc1ccccc1)CC3 | -9.37% (inactive) | – |
| COc1ccc(N(CC(=O)Nc2cc(OC)ccc2OC)S(=O)(=O)c2c(C)noc2C)cc1 | 5.52% (inactive) | – |
| O=C(/C=C/Sc1ncn[nH]1)c1ccc(Cl)cc1 | – | 39.8 µM (active) |
| CN(C)c1nc(NN)nc(Nc2ccc(F)cc2)n1 | -11.3% (inactive) | – |
| CCOc1ccc(NC(=O)c2ncoc2-c2ccco2)cc1 | 3.68% (inactive) | – |
| COc1ccc(CNC(=O)CSc2nc3ccccc3nc2Cc2ccccc2)cc1 | -10.7% (inactive) | – |
| CC(C)CC(=O)NC(=S)Nc1cc(C(=O)O)ccc1Cl | -4.96% (inactive) | – |
| CC(=O)N1CCN(C(=O)c2cc(-c3ccc(C)o3)nc3ccccc23)CC1 | -3.82% (inactive) | – |
| Cc1cccc(Nc2cc(C)nc(-n3nc(C)cc3C)n2)c1 | 8.15% (inactive) | – |
| COc1ccc(Nc2nc(-c3cccnc3)nc3ccccc23)cn1 | – | 70.8 µM (active) |
| CC(=O)c1cccc(NC(=O)c2cc(C)nn2-c2ccccc2)c1 | -12.6% (inactive) | – |
| CCOc1ccc(CC(=O)NCCc2csc3nc(-c4ccccc4F)nn23)cc1 | 13.3% (inactive) | – |
| COc1ccc(CCN=C2SCC(=O)N2Cc2ccccc2)cc1OC | 3.18% (inactive) | – |
| Cc1cccc(OCCCC(=O)Nc2sc3c(c2C(N)=O)CCC(C)C3)c1 (stereo unspecified) | 0.722% (inactive) | – |
| C#CCOc1ccc(C2CC(=O)Nc3c2c(C)nn3-c2nc(C)cc(C)n2)cc1 (stereo unspecified) | 10.7% (inactive) | – |
| CC1CC(C)CN(c2oc(-c3ccc(OCc4ccc(Cl)cc4)cc3)nc2C#N)C1 (stereo unspecified) | -6.19% (inactive) | – |
| O=C(CC1N=C2c3ccccc3N=C(SCc3cccc(Cl)c3)N2C1=O)NCc1ccc2c(c1)OCO2 (stereo unspecified) | 13.3% (inactive) | – |
| COCCn1c(CCC(=O)Nc2cc(C)ccc2C)nc2cccnc21 | 7.95% (inactive) | – |
| Cc1ccc(-c2nc(SCc3ccc(Br)cc3)n3[nH]c(=O)cc3n2)cc1 | 16.1% (inactive) | – |

| Compound | max response, negative = inhibition | Potency |
| --- | --- | --- |
| O=C1N=C(N2CCc3ccccc3C2)S/C1=C\c1ccc(O)cc1 | 17.3% (inactive) | – |
| c1ccc2c(C[n+]3csc4ccccc43)cccc2c1 | – | 44.7 µM (active) |
| CC(CNC(=O)Cn1cnc2c(OCc3ccccc3)ncnc21)c1ccccc1 (stereo unspecified) | -7.14% (inactive) | – |
| O=C(CSc1nnc(-c2ccccc2F)o1)Nc1cccc(C(F)(F)F)c1 | -10.5% (inactive) | – |
| O=C(O)c1ccccc1NC(=O)c1ccccc1-c1ccccc1C(=O)O | -22.4% (inactive) | – |
| O=C1N(Cc2ccccc2)c2ccc(Cl)cc2C1(O)c1c[nH]c2ccccc12 (stereo unspecified) | -7.22% (inactive) | – |
| O=C(C1CCC(Cn2c(=O)c3sccc3n(Cc3ccccc3F)c2=O)CC1)N1CCCCC1 (stereo unspecified) | 8.9% (inactive) | – |
| CCCS(=O)(=O)N1CCC(CCOc2ccccc2)(C(=O)OCC)CC1 | -9.73% (inactive) | – |
| CC(C)(C)c1ccc(C(=O)NNC(=O)Cc2ccccc2)cc1 | 3.53% (inactive) | – |
| CCN(CC)c1nn2c(=O)c(C(=O)NCCc3ccccc3)cnc2s1 | 2.65% (inactive) | – |
| O=c1cc(CO)oc(C(Nc2cccc([N+](=O)[O-])c2)c2ccccn2)c1O (stereo unspecified) | – | 79.4 µM (active) |
| NS(=O)(=O)c1ccc(NC2=CC(c3ccc(F)cc3)N(c3ccc(S(N)(=O)=O)cc3)C2=O)cc1 (stereo unspecified) | 21.6% (inactive) | – |
| CCC1(c2ccccc2)NC(=O)N(CC(=O)c2ccc3c(c2)OCO3)C1=O (stereo unspecified) | 7.42% (inactive) | – |
| N#CC1=C(N)Oc2n[nH]c(CSc3ccccc3)c2C12C(=O)Nc1ccccc12 (stereo unspecified) | 12% (inactive) | – |
| Cc1cccc(NC(=O)CSc2ncc(-c3ccccc3)[nH]2)c1C | -15.6% (inactive) | – |
| Cc1ccc(-n2nc(-c3ccco3)cc2C(=O)NCc2cccnc2)cc1 | – | 70.8 µM (active) |
| CCOc1ccc(NC(=O)C2CCN(S(=O)(=O)c3cc(-c4noc(C)n4)ccc3C)CC2)cc1 | 15.5% (inactive) | – |
| COc1cccc(C(=O)NCCS(=O)(=O)NCC2CCCO2)c1 (stereo unspecified) | -19.7% (inactive) | – |
| COc1ccc2c(c1)C(=C(C#N)C#N)C(=O)N2CCc1ccccc1 | – | 50.1 µM (active) |
| COc1cc(C(=O)N2CCN(C(=O)COc3cccc(C)c3)CC2)cc(OC)c1OC | -6.68% (inactive) | – |
| CCC(=O)N1CCc2cc(S(=O)(=O)NC(C(=O)NCCc3ccc(C)cc3)C(C)C)ccc21 (stereo unspecified) | -2.72% (inactive) | – |
| CN(C)C(=O)N=NC(=O)N(C)C | – | 20 µM (active) |
| CC1(C)OC2CO[C@]3(COS(N)(=O)=O)OC(C)(C)OC3C2O1 (stereo partly specified) | -14.1% (inactive) | – |

| Compound | max response, negative = inhibition | Potency |
| --- | --- | --- |
| Cc1cccc(OCCSc2nc3ccc(NC(=O)COc4ccccc4C)cc3s2)c1 | 4.41% (inactive) | – |
| O=c1[nH]c2ccccc2s1 | 1.06% (inactive) | – |
| COc1ccc(Br)cc1C1C2C=CCC(C)C2C(=O)N1Cc1ccccc1 (stereo unspecified) | -6.47% (inactive) | – |
| O=C(O)c1ccc(CSc2nc3cccnc3n2Cc2cccc(F)c2)cc1 | 9.37% (inactive) | – |
| COc1cc(OC)cc(C(=O)NCCc2csc3nc(-c4ccccc4F)nn23)c1 | 1.56% (inactive) | – |
| Cc1cccc(N2C(=O)c3ccc(C(=O)Nc4cccc(C(=O)O)c4)cc3C2=O)c1 | 13.1% (inactive) | – |
| CCN(CC)c1ccc(NC(=O)Cn2nc3c(cc2=O)CCCC3)c(C)c1 | 2.95% (inactive) | – |
| CCC(CO)Oc1cc(NC(=O)c2ccc(Cl)cc2)c2ncn(C(C)C)c2c1 (stereo unspecified) | -27.1% (inactive) | – |
| Cc1cc(C)c(NC(=O)CN2C(=O)c3cccnc3Oc3ccc(Cl)cc32)c(C)c1 | 7.84% (inactive) | – |
| COc1ccc(Cc2n[nH]c(=S)n2NC(=O)Nc2ccc(C)cc2)cc1 | -6.31% (inactive) | – |
| Cc1[nH][nH]c(=O)c1C(c1ccc(-c2ccc(Cl)cc2)o1)c1c(C)[nH][nH]c1=O | – | 79.4 µM (active) |
| O=C(CSc1nc(-c2ccccc2)cs1)Nc1cccc([N+](=O)[O-])c1 | -15.3% (inactive) | – |
| Cc1ccc(CN2C(=O)SC(Nc3ccccc3)C2=O)cc1 (stereo unspecified) | -7.63% (inactive) | – |
| CCN(CC)c1nc(C#N)nc(OC)n1 | -23.3% (inactive) | – |
| COC(=O)c1ccc(Cn2c(SCC(=O)N(C)c3ccccc3)nc3ccccc32)cc1 | 14.3% (inactive) | – |
| CCNc1ncc2ncc(=O)n(Cc3cccc(OC)c3)c2n1 | – | 50.1 µM (active) |
| COc1cccc(NCCC(=O)c2cccc([N+](=O)[O-])c2)c1 | – | 79.4 µM (active) |
| CN(C(=O)CSc1nc2ccc(NC(=O)COc3ccccc3)cc2s1)c1ccccc1 | 3.21% (inactive) | – |
| N#CC1=C(N)Oc2[nH]c(=S)[nH]c(=O)c2C12C(=O)Nc1ccccc12 (stereo unspecified) | – | 44.7 µM (active) |
| O=C(O)CCCN1C(=O)c2ccccc2Sc2ncccc21 | 23.5% (inactive) | – |
| Oc1c(C=Nc2cccc3nsnc23)ccc2ccccc12 | – | 79.4 µM (active) |
| Cc1ccccc1NC(=O)CCOc1ccccc1 | -6.86% (inactive) and -22.6% (inactive) | – |
